Data from the supplement of paper PMC11417369.
In all, about 25,000 sequences were measured (“ln(normalized median fluorescence intensity)”: median about 7.1, highest 2% from about 10 on). The full list was thinned out, with the highest values kept by preference.

What follows are sequences tested on PfSIP2 AP2 domain 1 (GST-tagged) (assay: gcPBM binding intensity (ln(normalized median fluorescence intensity)); higher = stronger DNA binding).
In short: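 For binding intensity, the highest Masliner-normalised natural-log median intensity across replicate spots of either probe orientation was taken. Protein bound to the array was stained with Alexa488 anti-GST antibody and scanned at 488 nm. The protein, GST-tagged P. falciparum DNA-binding domains from E. coli at about 25 μg on average, had been applied for 1 h to an Agilent 4 × 180k array of primer-extended double-stranded 36-bp intergenic genomic probes and negative controls.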

Row | Sequence | gcPBM binding intensity (ln)
1 | TATATATATAATGTTTGTACATATTAAATATATATG [XGTACX_site407] | 8.3
2 | ATGAACATTTATAAATGTACTCACATATATATATTT [XGTACX_site6692] | 7.02
3 | ATTGTAAGGAAACACACACACATATATATGTATATA [CACACA_site676] | 7.07
4 | AAATTAAAGATAAAAGTGCAAAATTATAAATTTATT | 7.97
5 | ATTAAAAAATCCATAGTGCACTACGATAGGTTCCGA [GTGCAC_site9463] | 10.5
6 | AATCATATTAGTATGGTGCAACATATATAAATATAT | 10.8
7 | ATTTATTTTAAATAAGTGCAAAATGGTTATAAATAA | 8.23
8 | AAAAAAAAAAAAAGTGCACACGATTTAAGGCCTATA [CACACA_site2823] | 10.9
9 | TCAACCAAAACATAAGCATGCAATATATTTTTATAC [TGCATGCA_site560] | 7.16
10 | TACGTCTTTTTTTTGGTGCATAATTTTTTTGTACAA | 10.9
11 | ATATCGGGTGCATTAACACACATTTATTTGAATAAA [CACACA_site2350] | 11.7
12 | AATATAAATAAAAACACACACAATGGTACATATATA [CACACA_site3671] | 7.02
13 | ATATATATAGAAATATGTACGAAAAAAATATCACAT [XGTACX_site746] | 7.63
14 | ATAATATATGTATGTATGCACTTTTATTATTTTTTT | 8.01
15 | CTTTTTATTTAGGAGGTGCATGTAATACGGAACATA | 10.9
16 | ATCGGTAATATTAACACACACATTTATTTATATTTA [CACACA_site6638] | 7.01
17 | AAACTCAACTTATATACACACAATCTTTTTTTTTTA [CACACA_site29] | 6.8
18 | GTGTAATATGAAATGTGTACACACGCACACACAAAA [XGTACX_site6180] | 7.6
19 | ATATGTATGTATTTATTATTGTGCATTGTATTTATA [CACACA_negctrl_site664] | 7.44
20 | ATATTTTATATATTTGTGCACAATATTATAATATAT | 8.63
21 | GTTGTGTAATTCGTAACACACATAAAATATATATAA [CACACA_site6059] | 6.97
22 | ATTTCCCCAACGTGGGTGCATATATTTATGTGTGAA [GTGCAC_site9439] | 11.1
23 | TAAAAAAAAACATGTGCACACGTTTTATCTACATAA [CACACA_site2336] | 8.79
24 | ATTTATTTATTTAGCTGTACATTTATACAGAACGAT [XGTACX_site3336] | 7
25 | AAGGAGCCTATGAACACACACATGTACATATATTAA [CACACA_site4084] | 7.03
26 | TAATATATTAAAAATAGTACATAAGAAAAATAAGTA [XGTACX_site7957] | 7.11
27 | TTAATATTGTATTTCACACATAATTTAATATACTCA [CACACA_site5678] | 6.87
28 | AAAAATAAAAGGTGTGCACACAAAAATATATATATA [CACACA_site8507] | 8.89
29 | GACATATTCCCCCCCACACACACACCCACATACATA [CACACA_site2302] | 9.81
